In PubChem BioAssay:
Calls of active or inactive are those of the source. Unless noted, the rule behind the calls is not given here.

Tests used:
[1] = test system: Wnt5a (protein binding on small-molecule microarray); test: Wnt5a binders on small-molecule microarray, primary screen, biophysical, 635/667 nm fluorescence (AID 1142); settings: 635 nm fluorescence, higher = more signal;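 note: fluorescence read at 667 nm with signal to noise per printed feature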
[2] = cell viability in Huh7 cells, primary screen, cytotoxicity control for HCV replication inhibitor project, CellTiter-Glo luminescence, basal, 48 h (AID 1143); settings: Huh7 HCV replicon, higher = more signal, called active from +8 up or from −8 down;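 note: Huh7 hepatoma cells carrying a hepatitis C replication reporter with no stimulus; test concentration not given here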
[3] = P. aeruginosa biofilm formation inhibitors, primary screen, PAO1 strain, BacTiter-Glo luminescence, LB-PBS (AID 1144); settings: 12 h, higher = more signal
[4] = CREB reporter modulators without forskolin, primary screen, cell-based, PC12, CRE-LacZ reporter, unstimulated (AID 1145); settings: no forskolin, luminescence, 4.5 h, higher = more signal, called active from +8 up or from −8 down
[5] = CREB reporter modulators under forskolin, primary screen, cell-based, PC12, CRE-LacZ reporter, forskolin-stimulated (AID 1146); settings: luminescence, 4.5 h, higher = more signal, called active from +8 up or from −8 down;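 note: PC12 cells with 6xCRE LacZ reporter stimulated by forskolin 10 µM; beta-galactosidase reporter signal reflecting CREB driven transcription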
[6] = target: Streptavidin (Streptomyces avidinii) (UniProt P22629); test: streptavidin binders on small-molecule microarray, primary screen, artefact control for SMM compound annotation, biophysical, 635/667 nm fluorescence (AID 1147); settings: streptavidin binding, higher = more signal;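 note: signal reflects streptavidin binding to arrayed compounds as a control protein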
Sequence of Streptavidin (Streptomyces avidinii) (P22629 whole entry, looked up): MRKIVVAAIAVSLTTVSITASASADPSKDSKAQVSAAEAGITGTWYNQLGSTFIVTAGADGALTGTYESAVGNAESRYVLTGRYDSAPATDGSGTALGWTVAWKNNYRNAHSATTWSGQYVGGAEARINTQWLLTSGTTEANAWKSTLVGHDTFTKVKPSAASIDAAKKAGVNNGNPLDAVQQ

[7] = small-molecule binders of probe aInhba, primary screen, biochemical, small-molecule microarray, 635/667 nm fluorescence (AID 1148); settings: higher = more signal;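 note: score merges 667nm spot fluorescence with signal-to-noise for antibody binding to printed compounds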
[8] = target: Torsin-1A (Homo sapiens) (UniProt O14656); test: torsin A binders from cell lysate, primary screen, small-molecule microarray, wild-type, 635/667 nm (AID 1149); settings: COS7 hTOR1A-WT lysate, 635 nm fluorescence, higher = more signal
Sequence of Torsin-1A (Homo sapiens) (O14656 whole entry, looked up): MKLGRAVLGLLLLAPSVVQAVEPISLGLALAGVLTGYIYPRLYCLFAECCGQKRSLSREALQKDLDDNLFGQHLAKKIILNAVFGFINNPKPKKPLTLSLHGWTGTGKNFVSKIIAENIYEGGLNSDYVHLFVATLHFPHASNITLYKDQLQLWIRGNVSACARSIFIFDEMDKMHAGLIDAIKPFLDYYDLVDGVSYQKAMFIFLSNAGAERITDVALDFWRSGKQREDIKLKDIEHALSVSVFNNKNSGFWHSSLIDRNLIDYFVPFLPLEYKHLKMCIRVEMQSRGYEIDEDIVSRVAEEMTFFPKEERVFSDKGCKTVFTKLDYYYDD

[9] = target: Torsin-1A (Homo sapiens) (UniProt O14656); test: small-molecule binders of mutant TOR1A in lysate, primary screen, cell lysate, small-molecule microarray, COS7 lysate, 635/667 nm fluorescence (AID 1150); settings: COS7 hTOR1A mutant lysate, 635 nm fluorescence, higher = more signal;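 note: score pools 667 nm emission and signal to noise measuring lysate protein binding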
[10] = test system: Sonic hedgehog protein (Shh); test: small-molecule binders of Shh protein, primary screen, biochemical, small-molecule microarray, 635/667 nm fluorescence (AID 1151); settings: small-molecule microarray binding, 635 nm fluorescence; higher = more signal;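 note: Shh protein binding to compounds spotted on small-molecule microarray slides; score combines spot fluorescence intensity with signal-to-noise across triplicate slides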
[11] = E. coli DRC41 culture turbidity changes, primary screen, E. coli filamentation inducer project, strain DRC41, OD650, 48 h (AID 1152);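 note: E. coli MC1000 strain DRC41 lacking acrAB efflux pump and sulA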; settings: E. coli DRC41 (acrAB sulA), higher = more signal, called active from +8 up or from −8 down
[12] = small-molecule binders of probe aLefty1, primary screen, biochemical, small-molecule microarray, 635/667 nm fluorescence (AID 1153); settings: higher = more signal;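 note: score merges spot fluorescence with signal-to-noise ratio from the scanned slide images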
[13] = PSAC antagonists in infected red cells, primary screen, cell-based, P. falciparum Indochina, OD700, 1 h (AID 1154); settings: P. falciparum Indochina infected RBC osmotic lysis, higher = more signal, called active from +8 up or from −8 down
[14] = PSAC antagonists in infected red cells, primary screen, cell-based, P. falciparum Indochina, OD700, 2 h (AID 1155);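 note: lysis reports solute entry through the parasite surface anion channel PSAC; channel blockers reduce lysis of infected cells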; settings: P. falciparum Indochina infected erythrocytes, osmotic lysis OD700; higher = more signal, called active from +8 up or from −8 down
[15] = osmotic lysis modulators in infected erythrocytes, primary screen, PSAC antagonist project, cell-based, P. falciparum Indochina, OD700, 3 h (AID 1156); settings: higher = more signal, called active from +8 up or from −8 down
[16] = PSAC antagonists in infected red cells, primary screen, cell-based, P. falciparum Indochina, OD700, 18 h (AID 1157); settings: P. falciparum Indochina infected erythrocytes, osmotic lysis OD700, 18 h; higher = more signal, called active from +8 up or from −8 down
[17] = modulators of S6 phosphorylation in cells, primary screen, cell-based, A549, cytoblot, luminescence, serum-stimulated (AID 1158); settings: A549 phospho-S6 cytoblot, 5 h, higher = more signal;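 note: serum-stimulated A549 lung adenocarcinoma cells; signal is phosphorylated S6 detected by cytoblot immunostaining with HRP secondary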
[18] = target: NADPH oxidase 2 (Homo sapiens) (UniProt P04839); test: NOX2-dependent H2O2 signal modulators, primary screen, NOX inhibitor project, cell-based, HEK293-NOX2, PMA-stimulated, Amplex Red fluorescence (AID 1159); settings: 45 min, higher = more signal, called active from +8 up or from −8 down; note: test concentration not given here
Sequence of NADPH oxidase 2 (Homo sapiens) (P04839 whole entry, looked up): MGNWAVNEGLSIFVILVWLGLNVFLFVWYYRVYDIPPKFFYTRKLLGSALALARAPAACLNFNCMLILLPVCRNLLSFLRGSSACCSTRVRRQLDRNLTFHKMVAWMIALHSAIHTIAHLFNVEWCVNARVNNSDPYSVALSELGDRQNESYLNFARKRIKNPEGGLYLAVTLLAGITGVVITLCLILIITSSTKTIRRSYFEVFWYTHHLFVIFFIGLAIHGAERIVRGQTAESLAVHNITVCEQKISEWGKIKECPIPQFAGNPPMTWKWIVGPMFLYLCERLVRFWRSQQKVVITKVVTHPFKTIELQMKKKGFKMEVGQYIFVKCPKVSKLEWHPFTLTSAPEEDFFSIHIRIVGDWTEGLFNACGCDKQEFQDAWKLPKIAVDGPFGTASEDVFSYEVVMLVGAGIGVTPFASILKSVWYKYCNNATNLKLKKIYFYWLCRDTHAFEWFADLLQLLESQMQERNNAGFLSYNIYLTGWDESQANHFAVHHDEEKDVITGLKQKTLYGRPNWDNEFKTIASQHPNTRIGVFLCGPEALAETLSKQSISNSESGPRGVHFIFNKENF

[19] = target: NADPH oxidase 4 (Homo sapiens) (UniProt Q9NPH5); test: NOX4-dependent H2O2 signal modulators, primary screen, NOX inhibitor project, cell-based, HEK293-NOX4, tetracycline-induced, Amplex Red fluorescence (AID 1160); settings: 45 min, higher = more signal, called active from +8 up or from −8 down
Sequence of NADPH oxidase 4 (Homo sapiens) (Q9NPH5 whole entry, looked up): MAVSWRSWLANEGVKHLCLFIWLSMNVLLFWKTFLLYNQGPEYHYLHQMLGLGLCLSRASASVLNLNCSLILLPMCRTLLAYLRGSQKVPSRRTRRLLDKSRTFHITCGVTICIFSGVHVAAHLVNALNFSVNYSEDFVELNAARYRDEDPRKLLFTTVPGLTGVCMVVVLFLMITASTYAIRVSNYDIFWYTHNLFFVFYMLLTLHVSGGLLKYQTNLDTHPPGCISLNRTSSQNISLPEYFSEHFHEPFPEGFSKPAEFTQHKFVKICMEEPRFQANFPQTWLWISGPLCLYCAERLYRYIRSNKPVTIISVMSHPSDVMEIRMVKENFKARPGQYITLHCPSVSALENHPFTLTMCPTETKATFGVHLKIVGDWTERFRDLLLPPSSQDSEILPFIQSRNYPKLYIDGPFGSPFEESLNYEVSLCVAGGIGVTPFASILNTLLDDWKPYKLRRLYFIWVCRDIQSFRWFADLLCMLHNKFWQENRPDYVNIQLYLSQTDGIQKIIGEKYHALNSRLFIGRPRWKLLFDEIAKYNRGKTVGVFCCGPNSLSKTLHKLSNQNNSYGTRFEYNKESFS

[20] = target: NADPH oxidase 5 (Homo sapiens) (UniProt Q96PH1); test: NOX5-dependent H2O2 signal modulators, primary screen, NOX inhibitor project, cell-based, HEK293-NOX5, Amplex Red fluorescence (AID 1161); settings: HEK293-NOX5, ionomycin, 45 min, higher = more signal
Sequence of NADPH oxidase 5 (Homo sapiens) (Q96PH1 whole entry, looked up): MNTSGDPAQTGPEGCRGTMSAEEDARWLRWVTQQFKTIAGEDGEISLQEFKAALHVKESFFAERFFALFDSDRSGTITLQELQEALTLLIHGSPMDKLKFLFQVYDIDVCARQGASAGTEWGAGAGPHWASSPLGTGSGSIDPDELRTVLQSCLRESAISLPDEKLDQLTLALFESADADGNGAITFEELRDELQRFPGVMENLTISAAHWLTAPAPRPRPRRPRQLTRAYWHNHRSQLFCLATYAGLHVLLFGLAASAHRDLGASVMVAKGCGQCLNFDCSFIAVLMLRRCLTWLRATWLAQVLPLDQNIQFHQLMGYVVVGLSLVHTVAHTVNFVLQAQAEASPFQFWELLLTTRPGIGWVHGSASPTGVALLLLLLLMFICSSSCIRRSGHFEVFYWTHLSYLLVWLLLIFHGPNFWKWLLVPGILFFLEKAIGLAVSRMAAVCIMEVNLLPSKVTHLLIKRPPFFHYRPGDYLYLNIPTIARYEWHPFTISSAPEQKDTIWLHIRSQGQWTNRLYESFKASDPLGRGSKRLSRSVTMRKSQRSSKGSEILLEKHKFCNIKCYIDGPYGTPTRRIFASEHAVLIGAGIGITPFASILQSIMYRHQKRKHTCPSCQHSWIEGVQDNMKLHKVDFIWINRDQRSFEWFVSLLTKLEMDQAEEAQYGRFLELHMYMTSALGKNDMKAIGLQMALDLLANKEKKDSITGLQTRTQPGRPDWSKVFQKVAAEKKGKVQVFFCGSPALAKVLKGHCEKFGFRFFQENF

Compound	composite z-score [1]	z-score [2]	z-score [3]	z-score [4]	z-score [5]	composite z-score [6]	composite z-score [7]	composite z-score [8]	composite z-score [9]	composite z-score [10]	z-score [11]	composite z-score [12]	z-score [13]	z-score [14]	z-score [15]	z-score [16]	z-score [17]	z-score [18]	z-score [19]	z-score [20]
C=CC[C@@]1(C(=O)OC)N=C(c2ccc(OCCCO)cc2)O[C@@H]1c1ccccc1CN=[N+]=[N-]	0.0122	-4.22 (inactive)	-0.88 (inactive)	-1.03 (inactive)	-1.5 (inactive)	-0.233	-0.212	0.0478	-0.249	0.838	1.24 (inactive)	0.0674	26.9 (active)	18.7 (active)	-0.26 (inactive)	3.48 (inactive)	1.79	-4.05 (inactive)	0.419 (inactive)	-3.1
C=C[C@H](C)[C@H](O)c1ccc(OCCO)cc1	-0.965	-1.45 (inactive)	0.733 (inactive)	-0.272 (inactive)	0.0034 (inactive)	-1.29	-0.209	-2.73	-1.99	-0.773	1.05 (inactive)	-0.553	1.09 (inactive)	0.521 (inactive)	1.62 (inactive)	0.402 (inactive)	0.156	0.218 (inactive)	-0.187 (inactive)	-0.112
COc1ccc([Si](C)(C)[C@H]2[C@H](CC(=O)N3Cc4ccccc4C[C@H]3CO)O[C@@]3(C(=O)N(Cc4cccc(I)c4)c4ccccc43)[C@@H]2C)cc1	0.378	-4.1 (inactive)	-0.194 (inactive)	5.99 (inactive)	-0.919 (inactive)	0.795	-0.0102	3.09	2.17	2.15	0.232 (inactive)	0.0233	6.74 (inactive)	1.38 (inactive)	2.14 (inactive)	1.19 (inactive)	0.452	-1.36 (inactive)	-0.348 (inactive)	-2.55
CO[C@H]1O[C@H](CO)[C@@H](OC(=O)Nc2ccc3c(c2)OCO3)[C@H](OC(=O)Nc2ccc3c(c2)OCO3)[C@H]1OC(=O)Nc1ccc2c(c1)OCO2	0.158	-1.2 (inactive)	-0.416 (inactive)	1.05 (inactive)	-0.808 (inactive)	0.697	0.297	0.713	1.74	0.942	0.164 (inactive)	0.457	6.86 (inactive)	1.04 (inactive)	0.608 (inactive)	0.519 (inactive)	-0.489	-1.44 (inactive)	-0.847 (inactive)	-1.69
C[n+]1ccc2ccc(O)cc2c1	0.247	-0.289 (inactive)	0.125 (inactive)	0.389 (inactive)	-0.287 (inactive)	-0.426	-0.0405	2.27	1.19	1.95	0.0539 (inactive)	-0.109	0.907 (inactive)	0.557 (inactive)	1.95 (inactive)	0.374 (inactive)	0.387	-0.469 (inactive)	-0.566 (inactive)	0.0145
O=C(NCC(O)CO)[C@@]1(Cc2ccccc2)N=C(c2ccc(OCCCO)cc2)O[C@H]1c1ccccc1 (stereo not given in full)	0.626	-2.66 (inactive)	-0.473 (inactive)	3.33 (inactive)	0.768 (inactive)	0.993	1.03	0.477	1.23	-0.959	0.931 (inactive)	0.828	19.8 (active)	3.69 (inactive)	1.88 (inactive)	1.28 (inactive)	-0.142	-0.513 (inactive)	1.63 (inactive)	1.16
COc1cc2c(cc1O)C(c1ccc(CN3CCCC3)cc1)N(Cc1sc3ccccc3c1Cl)CC2 (stereo not given)	0.0746	-3.63 (inactive)	-0.0323 (inactive)	0.416 (inactive)	0.821 (inactive)	0.706	-0.292	0.834	0.309	0.436	0.13 (inactive)	-0.113	12.5 (active)	2.66 (inactive)	0.913 (inactive)	1.7 (inactive)	0.0223	-3.44 (inactive)	-3.41 (inactive)	-4
COC(=O)C(CC#Cc1ccc2c(c1)[C@]1(C(=O)N2)[C@H](C(=O)N2CCCCCCC2)[C@H]2C(=O)O[C@H](c3ccccc3)[C@H](c3ccccc3)N2[C@@H]1c1ccccc1OCCO)C(=O)OC	2.44	-3.54 (inactive)	-0.429 (inactive)	-0.141 (inactive)	-0.81 (inactive)	4.06	2.24	3.84	3.73	2.04	-0.984 (inactive)	3.08	1.49 (inactive)	0.918 (inactive)	0.573 (inactive)	0.417 (inactive)	-0.0756	0.445 (inactive)	0.262 (inactive)	1.22
Cc1ccc(S(=O)(=O)N2CC(C(=O)O)=CCC2c2ccccc2)cc1 (stereo not given)	-0.0669	0.0982 (inactive)	-0.153 (inactive)	-0.266 (inactive)	0.222 (inactive)	-0.134	-0.128	1.08	-0.307	-0.861	-1.24 (inactive)	0.0717	1.17 (inactive)	1.1 (inactive)	1.13 (inactive)	0.879 (inactive)	-0.55	-0.363 (inactive)	-1.02 (inactive)	-1.02
CCOC(=O)C1=CC[C@@H](c2cccc(Cl)c2)N(S(=O)(=O)c2ccc(C)cc2)[C@H]1c1ccc(C#N)cc1	0.473	-1.1 (inactive)	0.494 (inactive)	-0.228 (inactive)	0.119 (inactive)	1.15	0.0627	0.384	0.788	0.741	-1.41 (inactive)	0.514	1.53 (inactive)	1.34 (inactive)	0.0178 (inactive)	0.729 (inactive)	-0.438	0.827 (inactive)	1.2 (inactive)	0.639
CCOC(=O)C1=CC[C@@H](c2ccccc2)N(S(=O)(=O)c2ccc(C)cc2)[C@H]1c1ccc(C#N)cc1	0.344	-2.07 (inactive)	0.742 (inactive)	1.42 (inactive)	0.0633 (inactive)	1.31	0.066	-0.0412	0.389	-0.428	-1.38 (inactive)	0.161	1.92 (inactive)	0.858 (inactive)	0.224 (inactive)	0.705 (inactive)	-0.882	0.428 (inactive)	-1.1 (inactive)	0.0836
CC(=O)NCCCC[C@@H]1NC(=O)[C@@H]2C[C@H](C(=O)NCc3ccc(F)cc3)[C@H](c3ccc(O)cc3)N2C1=O	0.0547	-0.395 (inactive)	0.587 (inactive)	0.431 (inactive)	0.158 (inactive)	0.0542	-0.176	0.821	0.524	1.56	0.921 (inactive)	-0.0601	1.63 (inactive)	0.549 (inactive)	-1.64 (inactive)	0.277 (inactive)	-0.0125	0.647 (inactive)	0.059 (inactive)	1.37
COc1ccc([Si](C)(C)[C@@H]2[C@@H](CCO)O[C@]3(C(=O)N(Cc4ccccc4)c4ccc(N(C=O)c5ccccc5)cc43)[C@H]2C)cc1	0.155	-5.23 (inactive)	-1.1 (inactive)	4.18 (inactive)	-0.336 (inactive)	-0.0047	-0.0762	0.353	0.188	1.26	0.601 (inactive)	0.0355	2.8 (inactive)	2.37 (inactive)	1.09 (inactive)	1.87 (inactive)	0.418	0.337 (inactive)	1.06 (inactive)	2.49
Cc1ccc(S[C@]2(C(=O)NCC(F)(F)F)CC(=O)N(C3Cc4ccccc4C3)[C@@H]2c2ccc(CO)cc2I)cc1	-0.465	-1.42 (inactive)	-0.46 (inactive)	-0.231 (inactive)	0.0489 (inactive)	-0.457	-0.0471	0.108	-0.248	-0.703	1.1 (inactive)	0.0013	6.63 (inactive)	1.29 (inactive)	0.577 (inactive)	0.526 (inactive)	-0.204	0.994 (inactive)	-1.56 (inactive)	1.06
COc1ccc([Si](C)(C)[C@H]2[C@H](CCO)O[C@@]3(C(=O)N(Cc4ccccc4)c4ccc(N5C(=O)COc6ccccc65)cc43)[C@@H]2C)cc1	0.19	-6.69 (inactive)	-0.539 (inactive)	-0.258 (inactive)	-0.81 (inactive)	0.0375	0.189	-0.503	0.105	1.92	0.592 (inactive)	0.167	5.33 (inactive)	2.16 (inactive)	1.3 (inactive)	1.65 (inactive)	2.08	-1.74 (inactive)	1.53 (inactive)	0.595
COc1ccc([Si](C)(C)[C@@H]2[C@@H](CCO)O[C@]3(C(=O)N(Cc4cccc(N(C=O)c5ccccc5)c4)c4ccccc43)[C@H]2C)cc1	-0.0398	-7.17 (inactive)	0.465 (inactive)	7.39 (inactive)	-0.671 (inactive)	0.156	0.0543	0.0905	-0.004	0.98	0.313 (inactive)	0.0811	4.07 (inactive)	0.49 (inactive)	2.32 (inactive)	-1.17 (inactive)	0.62	0.773 (inactive)	-0.249 (inactive)	-0.78
Cc1ccc(F)cc1S(=O)(=O)N[C@@H]1CCN(Cc2ccc(C(F)(F)F)cc2)C1	-0.192	-4.39 (inactive)	1.2 (inactive)	3.48 (inactive)	0.777 (inactive)	-0.381	-0.208	-0.181	0.319	0.451	-5.36 (inactive)	-0.152	4.85 (inactive)	1.15 (inactive)	0.129 (inactive)	0.624 (inactive)	-0.147	-0.344 (inactive)	-1.19 (inactive)	-2
